Shown are actives, neighbours in structure and some others; about 3.9% of the full set was active somewhere.
Anthrax LF prot: anthrax lethal factor protease inhibition. hit rate 0.12% among 360,000. multiplex microsphere protease cleavage assay, LF. inhibition, % at 10 µM
BoNT F protease: BoNT F light chain protease inhibition; Multiplex microsphere protease cleavage assay, flow cytometry; inhibition, % at 10 µM; hit rate 0.22% among 360,000; in the data active = inhibition above about 35%, passing the limit was not always enough; inconclusive = no clear call, values can overlap the other calls
BoNT-A LC inh2: BoNT A light chain protease inhibition. inhibition, % at 10 µM. multiplex microsphere protease substrate cleavage, flow cytometry. AID 588499. hit rate 0.17% among 360,000
Autofluor counter: counter-screen for toxin protease inhibitors: compound fluorescence; compound autofluorescence counterscreen, microsphere flow cytometry; hits give high values; fluorescence intensity (concentration not given with the values); hit rate 3.1% among 360,000; AID 624483; in the data active = fluorescence intensity above about 16000; inconclusive = no clear call, values can overlap the other calls
SARS 3CLpro inh: SARS-CoV 3CLpro protease inhibition; hit rate 0.14% among 290,000; AID 1706; inhibition, % at 6 µM; P0C6X7; recombinant SARS-CoV 3CLpro, quenched FRET peptide cleavage; in the data active = inhibition above about 12%
DUSP3 inh: blocks human VHR1 dual specificity phosphatase; inhibition, % at 13.3 µM; P51452; hit rate 0.52% among 290,000; recombinant VHR phosphatase, pNPP absorbance; in the data active = inhibition above about 50%
Target sequence (P51452 whole entry, looked up): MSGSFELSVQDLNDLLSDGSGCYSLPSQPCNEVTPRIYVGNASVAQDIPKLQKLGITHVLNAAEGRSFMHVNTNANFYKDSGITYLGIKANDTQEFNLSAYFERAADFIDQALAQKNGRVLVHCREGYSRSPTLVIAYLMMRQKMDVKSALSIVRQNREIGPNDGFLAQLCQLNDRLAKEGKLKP
Each line names hits and unclear results; the compound was inactive in the other large screens. Cut-off read from the data, not from the text of the source, unless noted: active = inhibition above about 30%; inconclusive = no clear call, values can overlap the other calls; inactive = below that.

Cc1nnc(SCC(=O)N2CCOCC2)n1C	none
N#CC1=C(N)N2C(=C(C#N)C13CCCCC3)SC1CCCCC12O (stereo not given)	Autofluor counter 22232
CCN1C(=O)[C@@H]2[C@H](C1=O)[C@@H]1C(=O)Nc3ccccc3C(=O)N1[C@@H]2c1cccc(Cl)c1	none
CCCC(C)NC(=O)c1cc(S(=O)(=O)N2CCCCCC2)ccc1OC (stereo not given)	none (no result: SARS 3CLpro inh, DUSP3 inh)
CCOC(=O)c1c(N)sc(C(=O)N(C)C)c1CN1CCOCC1	Autofluor counter 20070
CSc1ccc(C2Nc3ccccc3-c3cc(C)nn32)cc1 (stereo not given)	Autofluor counter 21584
C(=C\CSc1ncn[nH]1)/CSc1ncn[nH]1	Autofluor counter 20380
O=C1CC(N(C(=O)c2ccco2)c2cccc(Cl)c2)C(=O)N1c1cccc(Cl)c1 (stereo not given)	none
CCCCCn1c(CN(C)Cc2ccccc2)nc2c1c(=O)n(C)c(=O)n2C	Autofluor counter 23164
CC(C)N(Cc1cnn(C)c1)C(=O)c1ccc(OC2CCN(Cc3ccccn3)CC2)cc1	DUSP3 inh 56.8
O=C(c1cccs1)N(Cc1ccco1)C1CCS(=O)(=O)C1 (stereo not given)	Autofluor counter 22695
CN(Cc1ccccc1)Cc1nc2c(c(=O)n(C)c(=O)n2C)n1Cc1ccc(F)cc1	Autofluor counter 23112
COc1cc(/C=N/NC(=O)c2cc[n+]([O-])cc2)cc(OC)c1OC	DUSP3 inh 55.5
COC(=O)CSc1nnc(CNS(=O)(=O)c2ccc(C)cc2)n1C	none
O=C(Cn1nnc(-c2ccc(OCc3ccccc3F)cc2)n1)N1CCOCC1	Autofluor counter 22617
CC(C)COC(=O)c1cc(-c2ccc(/C=N/n3cnnc3)o2)ccc1Cl	Autofluor counter 22229
CCC(C)N(C(=O)COC(=O)c1cc([N+](=O)[O-])ccc1N1CCOCC1)C1CCS(=O)(=O)C1 (stereo not given)	none (no result: SARS 3CLpro inh, DUSP3 inh)
Cn1nnnc1SCCNCc1ccccc1F	Autofluor counter 22828
Fc1cnc(N2CCc3ccccc32)nc1N1CCc2ccccc21	Autofluor counter 16473
COc1ccc(CNc2nc3ccc(C)cc3s2)c(OC)c1OC	none
CN(C)c1ccc(C2SCCN2C(=O)c2ccc([N+](=O)[O-])cc2)cc1 (stereo not given)	none
Cc1ccccc1NC(=O)COC(=O)CC1CCCC1	Anthrax LF prot inconclusive (no result: SARS 3CLpro inh, DUSP3 inh)
Cc1cc(C)c(C#N)c(Oc2ccccc2)n1	none
COc1cccc(/C(O)=C2\C(=O)C(=O)N(c3ccccn3)C2c2ccccc2OC)c1 (stereo not given)	none
O=C(c1cc(-c2ccc(Cl)cc2)on1)N1CCOCC1	Autofluor counter 21336
COc1ccc(S(=O)(=O)n2cnc3ccccc32)cc1	none
COc1ccc(C(=O)NNC2=CC(=O)CC(C)(C)C2)cc1OC	none
Cc1nc2c(C(=O)N3CCCC3)cnn2c(C)c1Cc1c(F)cccc1Cl	Autofluor counter 23177
S=C(Nc1ccc(N2CCOCC2)cc1)Nc1ccc2nc(-c3ccco3)c(-c3ccco3)nc2c1	DUSP3 inh 50
Cn1ncc2c1NC(c1ccc(F)cc1)SCC2=O (stereo not given)	none (no result: SARS 3CLpro inh, DUSP3 inh)
CC(C)N(C(=O)Cn1c(SCC(=O)NC2CC2)nc2ccccc21)C(C)C	none
C=CCSc1nc(N)c(C#N)c(-c2ccc(C)cc2)c1C#N	none
CCOC(=O)c1ccc(NC(=O)Nc2ccc3c(c2)OCCO3)cc1	none
CC(=O)OCC=C1CCC2C3CC(C)C4=CC(=O)CCC4(C)C3C(O)CC12C (stereo not given)	none (no result: SARS 3CLpro inh, DUSP3 inh)
Cc1nn(Cc2cccc(F)c2)c(C)c1NC(=O)c1c(Cl)cnn1C	none
CC(C)CCNC(=O)c1ccc(-n2cnc3cccnc32)cc1	none (no result: DUSP3 inh)
CCCC(C)C(=O)NC1CCSC1=O (stereo not given)	Autofluor counter 16556
COc1ccc(C(=O)c2c(C)c3cc(C)ccc3n2CC(O)CN2CCOCC2)cc1 (stereo not given)	none
COc1cc(NC(=O)C2CC(=O)NC3=C2C(=O)CCC3)c(OC)cc1Cl (stereo not given)	Autofluor counter 23479
CCC(C)N(C(=O)c1csnn1)C(C(=O)NCc1ccc(F)cc1)c1ccccc1F (stereo not given)	none
Clc1ccccc1CSc1snnc1-c1ccccc1	BoNT-A LC inh2 inconclusive, Autofluor counter 20983
CCCn1c(NCc2ccco2)nc2c1c(=O)n(C)c(=O)n2C	none
CCn1nc(C)cc1C(=O)N1CCCC(Nc2ccc(C(C)C)cc2)C1 (stereo not given)	none
Fc1ccc(-c2nnc(CSc3nnc(-c4cccs4)o3)o2)cc1	none
C=CCn1c(CCNC(=O)c2cccs2)nnc1SCC(=O)Nc1cccc(F)c1	Autofluor counter 17039
CCOC(=O)c1c(NC(C)=O)sc2c(O)cccc12	Autofluor counter 21384
CC(=O)N(C)c1ccc(NC(=O)c2ccccc2C(=O)O)cc1	BoNT-A LC inh2 inconclusive, Autofluor counter 21123
O=C(CCCn1c(=S)[nH]c2cc3c(cc2c1=O)OCO3)N1CCN(c2ncccn2)CC1	BoNT-A LC inh2 inconclusive, Autofluor counter 20894
CCS(=O)(=O)N1CCC(N2CCC(C)CC2)CC1	none
Cc1cc(C)n2c(SCC#N)nnc2n1	none
CCCCn1nnnc1NCc1cccs1	Autofluor counter 19115
CC(=O)c1ccc(C(=O)N2CCC(CO)(Cc3cccc(C(F)(F)F)c3)CC2)cc1	DUSP3 inh 53
CCc1nc(C)ccc1OCC(=O)O	none
COc1ccc(OCC(=O)Nc2cccc(OC)c2)cc1	Autofluor counter 17719
CCCCNC(=O)Nc1ccc2c(c1)N(C)C(=O)c1ccccc1S2	none
Cc1ccc(Nc2nc(N)nc(CN3CCN(c4ccccc4)CC3)n2)cc1Cl	BoNT-A LC inh2 inconclusive, Autofluor counter 21461
C/C(Cc1ccccc1)=N\NC(=O)CNC(=O)c1ccc(Cl)cc1Cl	Anthrax LF prot inconclusive, BoNT F protease 36
O=C(CC1C(=O)NCCN1C(=O)Nc1ccccc1)Nc1ccc2c(c1)OCCO2 (stereo not given)	Autofluor counter 16409
CN(C)C1=NCCN1CC1CCCCC1	none (no result: SARS 3CLpro inh, DUSP3 inh)
O=C(NCc1ccco1)C1CCCN1C(=O)Nc1ccccc1Cl (stereo not given)	none
O=C(CCC1CCN(C(=O)c2ccco2)CC1)NCc1ccc(F)cc1	none
CCCC(C)(C)C(=O)N1CCC1(C)C(=O)NS(=O)(=O)c1ccc(Br)cc1 (stereo not given)	none (no result: SARS 3CLpro inh, DUSP3 inh)
CN(c1ccccc1C(=O)Nc1ccc(S(=O)(=O)N2CCCCC2)cc1)S(C)(=O)=O	Autofluor counter 20379
Nc1c(NC2CCCCC2)c2ccccc2oc1=O	Autofluor counter 22176
Cc1cc(NC(=O)COC(=O)CSCc2ccc(Cl)c(Cl)c2)no1	BoNT-A LC inh2 inconclusive, Autofluor counter 22915
CC(=O)Nc1c2c(nn1-c1ccccc1C)CSC2	DUSP3 inh 57.5
